Experimental data as given in the supplement of paper PMC10849652.
The full data set covers some 7,900 targets. This sample favours those with a hit. About 0.6% of all pairs of compound and target were hits.

Assays:
Assay in all cases: log2 fold change, soluble protein after heating vs DMSO (PISA); higher = thermal stabilisation; K562 cells, 10 uM, 30 min; active = over 0.2 and 3.5 SD of the protein, either way, in both replicates (recomputed)
[1] = compound: NC(=O)Nc1cc(-c2cccc(F)c2)sc1C(=O)N[C@H]1CCCNC1
Outline: (§1)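 Values are thermal stability changes relative to control samples and are taken from duplicates. They are stated as log2 fold changes. Before quantification by TMTpro 16plex LC-MS/MS with equalised channel sums, K562 cells at 2×10^6 cells/mL were treated with 10 μM compound for 30 min, heated in aliquots for 3 min across 48°C-58°C, pooled, extracted in PBS with 0.5% NP-40 at 4°C, and centrifuged at 21,000xg for 90 min to give the soluble supernatant.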

[2] = compound: NC(=O)c1cnc(N[C@@H]2CCCC[C@@H]2N)nc1Nc1cccc(-n2nccn2)c1
Outline: as §1

[3] = compound: NC1(c2ccc(-c3nc4ccn5c(=O)[nH]nc5c4cc3-c3ccccc3)cc2)CCC1
Outline: as §1

[4] = compound: NCC(=O)Nc1ccc(-n2nc(C(F)(F)F)cc2-c2ccc3c(ccc4ccccc43)c2)cc1
Outline: as §1

entinostat = compound: Nc1ccccc1NC(=O)c1ccc(CNC(=O)OCc2cccnc2)cc1 [entinostat]
Outline: as §1

vorinostat = compound: O=C(CCCCCCC(=O)Nc1ccccc1)NO [vorinostat]
Outline: as §1

citarinostat = compound: O=C(CCCCCCNC(=O)c1cnc(N(c2ccccc2)c2ccccc2Cl)nc1)NO [citarinostat]
Outline: as §1

silmitasertib = compound: O=C(O)c1ccc2c(c1)nc(Nc1cccc(Cl)c1)c1ccncc12 [silmitasertib]
Outline: as §1

[5] = compound: O=C1NC(=O)C(c2cnc3ccccn23)=C1c1cn2c3c(cc(F)cc13)CN(C(=O)N1CCCCC1)CC2
Outline: as §1

[6] = compound: c1cc(OCCN2CCCCC2)cc(-c2n[nH]c3ccc(-c4nnc[nH]4)cc23)c1
Outline: as §1

Measured: log2 fold change

MTHFS (UniProt P49914)
UniProt P49914, sequence (P49914 whole entry, looked up): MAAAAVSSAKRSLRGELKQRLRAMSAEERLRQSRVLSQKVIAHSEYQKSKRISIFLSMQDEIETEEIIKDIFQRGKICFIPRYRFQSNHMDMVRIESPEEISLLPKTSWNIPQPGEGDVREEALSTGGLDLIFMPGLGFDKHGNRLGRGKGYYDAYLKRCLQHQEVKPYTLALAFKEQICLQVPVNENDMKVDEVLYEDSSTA
inactive: [1] -0.021 | [2] -0.028 | [3] -0.086 | [4] -0.135 | entinostat 0.007 | vorinostat -0.1 | citarinostat 0.025 | silmitasertib 0.021 | [5] 0.014 | [6] -0.057

PAFAH1B2 (UniProt P68402)
UniProt P68402, sequence (P68402 whole entry, looked up): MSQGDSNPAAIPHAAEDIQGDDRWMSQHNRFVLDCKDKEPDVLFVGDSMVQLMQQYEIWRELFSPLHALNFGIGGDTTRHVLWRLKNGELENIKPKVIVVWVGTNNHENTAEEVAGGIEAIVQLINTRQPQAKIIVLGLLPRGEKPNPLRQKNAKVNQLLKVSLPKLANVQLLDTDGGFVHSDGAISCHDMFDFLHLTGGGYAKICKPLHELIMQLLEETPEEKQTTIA
inactive: [1] 0.015 | [2] 0.049 | [3] -0.037 | [4] -0.025 | entinostat 0.045 | vorinostat -0.088 | citarinostat 0.021 | silmitasertib 0.106 | [5] -0.048 | [6] -0.097

OGFOD1 (UniProt Q8N543)
UniProt Q8N543, sequence (Q8N543 whole entry, looked up): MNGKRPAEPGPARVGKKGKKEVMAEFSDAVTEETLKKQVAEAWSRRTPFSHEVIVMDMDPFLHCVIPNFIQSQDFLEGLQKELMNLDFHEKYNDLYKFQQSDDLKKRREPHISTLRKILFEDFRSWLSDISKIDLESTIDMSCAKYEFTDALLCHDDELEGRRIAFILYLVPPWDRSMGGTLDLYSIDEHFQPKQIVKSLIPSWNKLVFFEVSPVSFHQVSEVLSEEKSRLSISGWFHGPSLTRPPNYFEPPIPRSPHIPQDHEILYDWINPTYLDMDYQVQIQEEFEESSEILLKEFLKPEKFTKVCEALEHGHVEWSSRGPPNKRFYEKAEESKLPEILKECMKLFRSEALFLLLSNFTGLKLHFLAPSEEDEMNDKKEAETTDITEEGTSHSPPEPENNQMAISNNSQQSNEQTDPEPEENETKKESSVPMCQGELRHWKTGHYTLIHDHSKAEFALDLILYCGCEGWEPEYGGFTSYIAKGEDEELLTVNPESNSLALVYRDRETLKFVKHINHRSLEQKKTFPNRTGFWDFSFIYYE
inactive: [1] 0.015 | [2] 0.021 | [3] -0.08 | [4] -0.056 | entinostat -0.002 | vorinostat 0.005 | citarinostat 0.012 | silmitasertib 0.02 | [5] -0.072 | [6] -0.006

MRPS25 (UniProt P82663)
inactive: [1] -0.031 | [2] 0.046 | [3] 0.04 | [4] 0.04 | entinostat 0.021 | vorinostat -0.036 | citarinostat 0.073 | silmitasertib -0.053 | [5] 0.062 | [6] -0.074

NCAPG (UniProt Q9BPX3)
UniProt Q9BPX3, sequence (Q9BPX3 whole entry, looked up): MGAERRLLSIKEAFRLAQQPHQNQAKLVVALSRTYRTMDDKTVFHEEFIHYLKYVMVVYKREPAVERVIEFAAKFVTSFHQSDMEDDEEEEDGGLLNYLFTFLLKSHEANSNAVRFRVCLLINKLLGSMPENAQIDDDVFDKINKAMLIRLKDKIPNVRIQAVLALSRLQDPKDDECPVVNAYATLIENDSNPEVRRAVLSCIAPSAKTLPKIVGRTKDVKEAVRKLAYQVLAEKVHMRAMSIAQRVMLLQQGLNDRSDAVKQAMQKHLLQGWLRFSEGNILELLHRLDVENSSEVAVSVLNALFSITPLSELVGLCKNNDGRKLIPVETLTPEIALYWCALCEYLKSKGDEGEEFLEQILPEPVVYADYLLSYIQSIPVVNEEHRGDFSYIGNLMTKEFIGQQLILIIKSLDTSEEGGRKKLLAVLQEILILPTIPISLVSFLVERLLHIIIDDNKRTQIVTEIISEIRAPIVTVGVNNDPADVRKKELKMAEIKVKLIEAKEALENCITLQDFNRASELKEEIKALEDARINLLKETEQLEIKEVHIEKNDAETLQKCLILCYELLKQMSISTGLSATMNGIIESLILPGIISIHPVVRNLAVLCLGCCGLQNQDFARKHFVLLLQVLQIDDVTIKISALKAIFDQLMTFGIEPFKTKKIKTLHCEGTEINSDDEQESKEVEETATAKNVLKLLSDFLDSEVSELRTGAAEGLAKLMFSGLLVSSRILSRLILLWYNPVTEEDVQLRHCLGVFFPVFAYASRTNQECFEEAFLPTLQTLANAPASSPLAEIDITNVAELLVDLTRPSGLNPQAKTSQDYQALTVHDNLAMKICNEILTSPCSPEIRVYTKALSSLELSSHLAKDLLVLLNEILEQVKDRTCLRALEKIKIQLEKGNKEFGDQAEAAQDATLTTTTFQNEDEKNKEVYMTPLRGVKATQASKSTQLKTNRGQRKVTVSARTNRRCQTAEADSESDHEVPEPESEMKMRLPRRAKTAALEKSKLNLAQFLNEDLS
inactive: [1] -0.062 | [2] -0.036 | [3] -0.118 | [4] -0.06 | entinostat 0.073 | vorinostat 0.101 | citarinostat 0.067 | silmitasertib 0.1 | [5] 0.005 | [6] -0.016

NOSIP (UniProt Q9Y314)
UniProt Q9Y314, sequence (Q9Y314 whole entry, looked up): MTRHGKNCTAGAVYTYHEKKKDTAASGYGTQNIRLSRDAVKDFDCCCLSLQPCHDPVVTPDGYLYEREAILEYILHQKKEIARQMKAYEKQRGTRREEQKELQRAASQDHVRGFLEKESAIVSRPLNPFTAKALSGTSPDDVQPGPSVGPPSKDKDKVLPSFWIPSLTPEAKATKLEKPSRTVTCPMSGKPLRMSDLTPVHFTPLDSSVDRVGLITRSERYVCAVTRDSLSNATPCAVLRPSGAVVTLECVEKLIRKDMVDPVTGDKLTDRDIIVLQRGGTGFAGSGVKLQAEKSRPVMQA
inactive: [1] 0 | [2] -0.004 | [3] -0.095 | [4] -0.121 | entinostat 0.16 | vorinostat 0.163 | citarinostat 0.136 | silmitasertib 0.082 | [5] -0.095 | [6] 0.019

OXSM (UniProt Q9NWU1)
UniProt Q9NWU1, sequence (Q9NWU1 whole entry, looked up): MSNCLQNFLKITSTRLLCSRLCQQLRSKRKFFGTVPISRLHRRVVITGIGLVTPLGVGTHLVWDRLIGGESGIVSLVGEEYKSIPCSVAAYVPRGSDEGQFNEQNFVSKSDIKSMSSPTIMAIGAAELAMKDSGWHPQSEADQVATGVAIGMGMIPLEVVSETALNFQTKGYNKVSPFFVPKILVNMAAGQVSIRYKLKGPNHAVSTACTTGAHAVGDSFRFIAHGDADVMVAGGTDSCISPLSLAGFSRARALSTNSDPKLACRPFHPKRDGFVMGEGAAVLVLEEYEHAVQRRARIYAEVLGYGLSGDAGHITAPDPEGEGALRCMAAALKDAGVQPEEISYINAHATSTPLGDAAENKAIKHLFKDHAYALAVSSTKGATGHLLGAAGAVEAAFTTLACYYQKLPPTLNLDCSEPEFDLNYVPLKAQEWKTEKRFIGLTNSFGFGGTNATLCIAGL
inactive: [1] 0.016 | [2] 0.068 | [3] -0.026 | [4] 0.049 | entinostat -0.019 | vorinostat -0.028 | citarinostat 0.037 | silmitasertib -0.04 | [5] -0.011 | [6] -0.015

NCOA7 (UniProt Q8NI08)
inactive: [1] -0.061 | [2] -0.036 | [3] -0.068 | [4] -0.033 | entinostat -0.067 | vorinostat 0.026 | citarinostat -0.001 | silmitasertib 0.022 | [5] -0.093 | [6] -0.005

NISCH (UniProt Q9Y2I1)
inactive: [1] -0.052 | [2] -0.293 | [3] -0.354 | [4] -0.168 | entinostat 0.101 | vorinostat 0.09 | citarinostat 0.023 | silmitasertib 0.065 | [5] 0.081 | [6] -0.147

NFX1 (UniProt Q12986)
UniProt Q12986, sequence (Q12986 whole entry, looked up): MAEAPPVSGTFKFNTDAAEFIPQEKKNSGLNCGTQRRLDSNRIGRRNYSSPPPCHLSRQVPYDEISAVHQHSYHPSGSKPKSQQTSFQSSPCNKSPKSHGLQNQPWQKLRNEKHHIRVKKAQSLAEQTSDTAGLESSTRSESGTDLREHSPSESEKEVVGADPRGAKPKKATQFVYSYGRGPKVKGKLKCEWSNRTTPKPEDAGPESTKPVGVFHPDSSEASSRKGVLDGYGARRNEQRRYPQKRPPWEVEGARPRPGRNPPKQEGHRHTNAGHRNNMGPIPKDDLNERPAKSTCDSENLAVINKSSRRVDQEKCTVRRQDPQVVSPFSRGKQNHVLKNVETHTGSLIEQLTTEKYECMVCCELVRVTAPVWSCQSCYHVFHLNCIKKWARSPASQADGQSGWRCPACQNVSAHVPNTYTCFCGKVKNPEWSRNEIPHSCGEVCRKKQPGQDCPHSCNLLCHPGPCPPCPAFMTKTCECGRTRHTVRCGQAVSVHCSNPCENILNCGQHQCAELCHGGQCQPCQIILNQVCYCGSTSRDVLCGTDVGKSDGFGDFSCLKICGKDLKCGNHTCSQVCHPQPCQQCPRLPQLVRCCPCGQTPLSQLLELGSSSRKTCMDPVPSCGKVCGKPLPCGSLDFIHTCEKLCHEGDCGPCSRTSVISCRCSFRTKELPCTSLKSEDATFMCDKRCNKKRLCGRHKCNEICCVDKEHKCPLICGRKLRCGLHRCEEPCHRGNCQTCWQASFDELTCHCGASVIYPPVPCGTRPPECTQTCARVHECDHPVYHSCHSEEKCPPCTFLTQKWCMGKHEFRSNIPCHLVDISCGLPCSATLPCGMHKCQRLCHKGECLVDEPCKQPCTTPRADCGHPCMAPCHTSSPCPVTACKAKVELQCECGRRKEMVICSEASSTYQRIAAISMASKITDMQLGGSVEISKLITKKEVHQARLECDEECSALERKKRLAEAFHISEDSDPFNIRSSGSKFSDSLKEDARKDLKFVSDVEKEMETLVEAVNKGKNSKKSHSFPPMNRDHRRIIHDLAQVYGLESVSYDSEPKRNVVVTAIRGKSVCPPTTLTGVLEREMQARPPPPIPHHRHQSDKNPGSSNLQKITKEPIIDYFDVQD
active: [3] 0.659
inactive: [1] 0.157 | [2] 0.008 | [4] 0.045 | entinostat 0.014 | vorinostat -0.016 | citarinostat -0.033 | silmitasertib -0.006 | [5] -0.018 | [6] -0.019

PAK1 isoform 2 (UniProt Q13153)
inactive: [1] -0.067 | [2] 0.051 | [3] 0.012 | [4] -0.083 | entinostat 0.021 | vorinostat 0.096 | citarinostat -0.033 | silmitasertib 0.043 | [5] -0.068 | [6] -0.032

NAP1L1 (UniProt P55209)
inactive: [1] -0.084 | [2] 0.049 | [3] -0.01 | [4] -0.016 | entinostat 0.02 | vorinostat 0.008 | citarinostat -0.01 | silmitasertib 0.069 | [5] -0.038 | [6] 0.069

MRPS16 (UniProt Q9Y3D3)
inactive: [1] 0.026 | [2] -0.04 | [3] -0.079 | [4] -0.05 | entinostat 0.075 | vorinostat 0.133 | citarinostat 0.057 | silmitasertib -0.063 | [5] -0.016 | [6] -0.036

MTHFD1, A0A384N5Y3
MTHFD1, A0A384N5Y3, sequence (A0A384N5Y3 whole entry, looked up): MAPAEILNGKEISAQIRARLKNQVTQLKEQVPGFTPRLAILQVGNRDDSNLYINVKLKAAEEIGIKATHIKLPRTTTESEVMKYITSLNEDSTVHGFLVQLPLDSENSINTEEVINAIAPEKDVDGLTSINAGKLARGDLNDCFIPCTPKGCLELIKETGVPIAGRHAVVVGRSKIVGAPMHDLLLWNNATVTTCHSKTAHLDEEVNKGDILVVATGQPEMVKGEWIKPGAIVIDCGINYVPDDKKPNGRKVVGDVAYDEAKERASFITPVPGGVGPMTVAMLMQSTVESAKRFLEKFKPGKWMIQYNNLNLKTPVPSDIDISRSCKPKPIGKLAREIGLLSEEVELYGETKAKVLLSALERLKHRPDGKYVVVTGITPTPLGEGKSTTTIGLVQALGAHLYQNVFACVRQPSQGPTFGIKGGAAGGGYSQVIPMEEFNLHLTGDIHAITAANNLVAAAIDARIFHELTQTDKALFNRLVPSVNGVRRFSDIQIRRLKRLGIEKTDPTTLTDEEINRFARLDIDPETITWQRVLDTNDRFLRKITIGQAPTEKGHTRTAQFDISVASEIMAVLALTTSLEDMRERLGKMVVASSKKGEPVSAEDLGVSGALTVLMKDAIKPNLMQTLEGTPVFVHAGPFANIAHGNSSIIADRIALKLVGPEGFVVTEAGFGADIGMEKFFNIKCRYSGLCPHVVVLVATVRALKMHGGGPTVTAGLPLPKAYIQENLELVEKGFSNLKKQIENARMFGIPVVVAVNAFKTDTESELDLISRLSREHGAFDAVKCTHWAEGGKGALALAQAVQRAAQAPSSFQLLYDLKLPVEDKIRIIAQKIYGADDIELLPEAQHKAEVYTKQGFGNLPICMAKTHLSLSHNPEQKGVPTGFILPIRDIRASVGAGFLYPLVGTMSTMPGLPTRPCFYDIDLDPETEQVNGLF
inactive: [1] -0.048 | [2] -0.033 | [3] 0.17 | [4] -0.077 | entinostat -0.059 | vorinostat 0.013 | citarinostat 0.024 | silmitasertib -0.091 | [5] -0.056 | [6] 0.041

MRPS33 (UniProt Q9Y291)
inactive: [1] 0.019 | [2] 0.02 | [3] -0.032 | [4] 0.046 | entinostat 0 | vorinostat 0.035 | citarinostat 0.039 | silmitasertib -0.066 | [5] 0.016 | [6] -0.052

NNT (UniProt Q13423)
inactive: [1] -0.007 | [2] -0.037 | [3] -0.062 | [4] -0.029 | entinostat 0.006 | vorinostat 0.025 | citarinostat 0.018 | silmitasertib -0.027 | [5] -0.041 | [6] 0.024

MPP1 (UniProt Q00013)
inactive: [1] -0.083 | [2] -0.015 | [3] -0.159 | [4] -0.067 | entinostat 0.047 | vorinostat 0.093 | citarinostat 0.036 | silmitasertib 0.022 | [5] 0.027 | [6] -0.059

MND1 (UniProt Q9BWT6)
inactive: [1] -0.024 | [2] -0.012 | [3] -0.118 | [4] -0.119 | entinostat 0.041 | vorinostat -0.11 | citarinostat -0.033 | silmitasertib -0.014 | [5] -0.042 | [6] -0.146

NDUFB7 (UniProt P17568)
UniProt P17568, sequence (P17568 whole entry, looked up): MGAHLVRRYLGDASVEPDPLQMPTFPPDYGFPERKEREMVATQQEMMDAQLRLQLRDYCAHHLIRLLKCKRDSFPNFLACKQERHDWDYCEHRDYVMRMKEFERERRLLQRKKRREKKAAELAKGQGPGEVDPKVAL
inactive: [1] 0.039 | [2] -0.015 | [3] -0.02 | [4] 0.055 | entinostat -0.013 | vorinostat -0.037 | citarinostat 0.029 | silmitasertib 0 | [5] -0.094 | [6] 0.009

NDUFB1 (UniProt O75438)
UniProt O75438, sequence (O75438 whole entry, looked up): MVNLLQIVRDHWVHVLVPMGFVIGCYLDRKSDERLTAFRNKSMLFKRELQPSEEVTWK
inactive: [1] 0.053 | [2] -0.114 | [3] -0.007 | [4] -0.134 | entinostat 0.055 | vorinostat 0.108 | citarinostat -0.026 | silmitasertib -0.014 | [5] -0.124 | [6] 0.012

OTUD4 (UniProt Q01804)
inactive: [1] 0.006 | [2] 0.026 | [3] 0.071 | [4] 0.001 | entinostat -0.051 | vorinostat 0.016 | citarinostat -0.016 | silmitasertib 0.02 | [5] 0.033 | [6] -0.061

MRPL50 (UniProt Q8N5N7)
inactive: [1] 0.024 | [2] 0.154 | [3] 0.035 | [4] 0.074 | entinostat 0.059 | vorinostat -0.102 | citarinostat 0.051 | silmitasertib 0.006 | [5] -0.078 | [6] -0.078

NUP205 (UniProt Q92621)
inactive: [1] -0.042 | [2] -0.023 | [3] -0.075 | [4] -0.1 | entinostat 0.017 | vorinostat 0.041 | citarinostat 0.101 | silmitasertib 0.058 | [5] -0.073 | [6] -0.069

NOL7 (UniProt Q9UMY1)
inactive: [1] 0.107 | [2] 0.131 | [3] 0.316 | [4] 0.177 | entinostat -0.079 | vorinostat -0.042 | citarinostat -0.101 | silmitasertib 0.166 | [5] 0.121 | [6] -0.218

NEDD4L (UniProt Q96PU5)
inactive: [1] -0.045 | [2] -0.062 | [3] -0.06 | [4] -0.074 | entinostat 0.075 | vorinostat 0.062 | citarinostat -0.001 | silmitasertib 0.114 | [5] -0.006 | [6] -0.034

NOLC1 isoform 2 (UniProt Q14978)
inactive: [1] 0.149 | [2] -0.031 | [3] -0.011 | [4] 0.014 | entinostat -0.043 | vorinostat 0.009 | citarinostat 0.109 | silmitasertib -0.037 | [5] -0.037 | [6] -0.183

NPC1 (UniProt O15118)
inactive: [1] 0.002 | [2] 0.039 | [3] -0.196 | [4] -0.017 | entinostat -0.049 | vorinostat 0.004 | citarinostat 0.017 | silmitasertib 0.031 | [5] 0.027 | [6] -0.106

NUP107 (UniProt P57740)
inactive: [1] -0.009 | [2] -0.022 | [3] 0.056 | [4] -0.032 | entinostat -0.039 | vorinostat 0.416 | citarinostat 0.016 | silmitasertib 0.085 | [5] 0.045 | [6] -0.109

MSTO1 (UniProt Q9BUK6)
inactive: [1] 0.013 | [2] 0.015 | [3] -0.144 | [4] -0.059 | entinostat -0.005 | vorinostat 0.053 | citarinostat 0.08 | silmitasertib -0.015 | [5] -0.045 | [6] 0.017

OXR1 (UniProt Q8N573)
inactive: [1] 0.03 | [2] 0 | [3] -0.157 | [4] -0.008 | entinostat 0.023 | vorinostat -0.029 | citarinostat 0.062 | silmitasertib -0.009 | [5] -0.044 | [6] -0.001

NRF1 isoform 4 (UniProt Q16656)
inactive: [1] 0.021 | [2] -0.088 | [3] -0.129 | [4] -0.037 | entinostat 0.056 | vorinostat 0.047 | citarinostat 0.039 | silmitasertib -0.02 | [5] -0.064 | [6] 0.04
